Results taken from PubChem BioAssay (Tox21).
Records with an inconclusive call do not appear. Entries that show only a call come without a potency. Active and inactive are the calls of the source. The call rests on the fitted dose curve; in most records, active means well fitted cell-killing curve with a large enough effect in the repeat runs; inconclusive means weak or mixed curves, or effect the other way; inactive means flat fitted curve, though single readings scatter.

Tests used:
[1] = cAMP Responsive Elements (CRE) small molecule antagonists, cell-based qHTS assay: qHTS cell viability counter screen (AID 2060913); further: nearly all actives have a fitted effect of over 40% in size
Method in brief: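 Viability of NKH477-stimulated (0.25 uM final) CRE-bla HEK293T cells is measured by CellTiter-Glo luminescence following 3 hrs compound exposure at 37 C.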

[2] = cAMP Responsive Elements (CRE) small molecule agonists, cell-based qHTS assay: qHTS cell viability counter screen (AID 2060914);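 further: viability read after 3 h of compound exposure; nearly all actives have a fitted effect of over 50% in size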
Method in brief: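 Cells are seeded and incubated 18 h, treated with compounds in DMSO for 3 h, read for the bla reporter, then given CellTiter-Glo; luminescence is measured after 30 min at room temperature.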

Row | SMILES | Potency [1] | Potency [2]
1 | CCOC(=O)C(=O)c1csc(NC=O)n1 | inactive | inactive
2 | O=C1NS(=O)(=O)c2ccccc21 | inactive | inactive
3 | COC(=O)[C@@H](N)Cc1ccc(O)c(O)c1 | inactive | inactive
4 | O=S(=O)(O)c1ccc(N=Nc2c(O)ccc3cc(S(=O)(=O)O)ccc23)cc1 | inactive | inactive
5 | c1ccccc1 | inactive | inactive
6 | CCCCCCCCC | inactive | inactive
7 | C[C@@H]1CC[C@H]2C(C)(C)[C@H]3C[C@@]12CC[C@@]3(C)O | inactive | inactive
8 | O=C(O)c1cc(N=Nc2ccc([N+](=O)[O-])cc2)ccc1O | inactive | inactive
9 | BrCCCCCBr | inactive | inactive
10 | CC1=Nc2ccc3ccccc3c2C1(C)C | inactive | inactive
11 | Cc1ccc(C(C)NC(=O)[C@@H](NC(=O)OC(C)C)C(C)C)cc1 (stereo not given in full) | inactive | inactive
12 | O=C=Nc1ccc(Cc2ccc(N=C=O)cc2)cc1 | inactive | inactive
13 | CC[N+](CC)(CC)CCOc1cccc(OCC[N+](CC)(CC)CC)c1OCC[N+](CC)(CC)CC | inactive | inactive
14 | CCOC(=O)N1CCC(Nc2ccc(Cl)cc2N)CC1 | inactive | inactive
15 | O=[N+]([O-])c1ccc2c(c1)Cc1ccccc1-2 | inactive | inactive
16 | COc1ccccc1N1CCN(CCCCNC(=O)c2ccc(-c3ccc(C(C)=O)cc3)cc2)CC1 | inactive | inactive
17 | CC1CC(=O)CC(C)(C)C1 (stereo not given) | inactive | inactive
18 | C=COCCOCCOC=C | inactive | inactive
19 | C=C(C)[C@@H]1CCC2=CC(=O)C[C@@H](C)[C@]2(C)C1 | inactive | inactive
20 | COc1c(Cl)ccc(Cl)c1C(=O)O | inactive | inactive
21 | CC(=O)CC(=O)c1ccccc1 | inactive | inactive
22 | Oc1cccc(Nc2ccccc2)c1 | inactive | inactive
23 | CC(C)(N)C#N | inactive | inactive
24 | CC(=O)/C=C/C1=C(C)CCCC1(C)C | inactive | inactive

Row | SMILES | Potency [1] | Potency [2]
25 | Cc1[nH]cnc1CN1CCc2c(c3ccccc3n2C)C1=O | inactive | inactive
26 | C=C(C)C(=O)OC | inactive | inactive
27 | CCN(CC)CCSC(=O)C(c1ccccc1)c1ccccc1 | inactive | inactive
28 | CS(C)=O | inactive | inactive
29 | Cc1cc(-n2nc3ccc(Cl)cc3n2)c(O)c(C(C)(C)C)c1 | inactive | inactive
30 | COc1cccc2sc(N)nc12 | inactive | inactive
31 | CC(C)(C)C(=O)O | inactive | inactive
32 | O=Cc1cc(O)ccc1Br | inactive | inactive
33 | C[Si](NC1CCCCC1)(NC1CCCCC1)NC1CCCCC1 | inactive | inactive
34 | CC(C=O)c1ccccc1 (stereo not given) | inactive | inactive
35 | c1ccc(COCc2ccccc2)cc1 | inactive | inactive
36 | N[C@@H](CCC(=O)O)C(=O)O | inactive | inactive
37 | COc1cc2c(cc1OC)[C@@H]1CC(=O)[C@@H](CC(C)C)CN1CC2 | inactive | inactive
38 | CC(C)(O)c1coc(S(=O)(=O)NC(=O)Nc2c3c(cc4c2CCC4)CCC3)c1 | inactive | inactive
39 | Cc1cc(C)cc(OCC2CNC(=O)O2)c1 (stereo not given) | inactive | inactive
40 | CC(C)COC(=O)/C=C/c1ccccc1 | inactive | inactive
41 | CCOC(=O)C(C)(C)C | inactive | inactive
42 | C=CC(=O)Nc1cc2c(Nc3ccc(F)c(Cl)c3)ncnc2cc1OCCCN1CCOCC1 | inactive | inactive
43 | CC(C)CCCCCCc1ccc(OCCOCCO)cc1 | inactive | inactive
44 | CCc1nnc(NS(=O)(=O)c2ccc(N)cc2)s1 | inactive | inactive
45 | Clc1ccc2nsnc2c1NC1=NCCN1 | inactive | inactive
46 | CC1=CC(=O)CCC1 | inactive | inactive
47 | CC(=O)Oc1cc(C(C)C)c(OCCN(C)C)cc1C | inactive | inactive
48 | Cc1ccc(-c2ccccc2C#N)cc1 | inactive | inactive

Row | SMILES | Potency [1] | Potency [2]
49 | C[C@@H]1C[C@H]2[C@@H]3CCC4=CC(=O)C=C[C@]4(C)[C@@]3(F)[C@@H](O)C[C@]2(C)[C@@]1(O)C(=O)CO | inactive | inactive
50 | NCCOCCO | inactive | inactive
51 | COc1ccc(OC)c(OC)c1 | inactive | inactive
52 | Cc1cccc(C)c1C | inactive | inactive
53 | C[C@@H]1C[C@H]2[C@@H]3CCC4=CC(=O)C=C[C@]4(C)[C@@]3(F)[C@@H](O)C[C@]2(C)[C@@]1(O)C(=O)COC(=O)c1ccncc1 | inactive | inactive
54 | COc1ccc(-n2nc(C(F)F)cc2-c2ccc(S(C)=O)cc2)cc1 (stereo not given) | inactive | inactive
55 | CCc1oc2ccccc2c1C(=O)c1cc(I)c(O)c(I)c1 | inactive | inactive
56 | O=C(OCC1CO1)C1CCCCC1C(=O)OCC1CO1 (stereo not given) | inactive | inactive
57 | Nc1c(I)cc(I)c(C(=O)N(CCC(=O)O)c2ccccc2)c1I | inactive | inactive
58 | Clc1cc(Cl)cc(Cl)c1 | inactive | inactive
59 | COc1ccc(OC)c(C(O)CNC(=O)CN)c1 (stereo not given) | inactive | inactive
60 | CC(C)OC(C)C | inactive | inactive
61 | CC(C)OCC1CO1 (stereo not given) | inactive | inactive
62 | CSc1c(Cl)c(Cl)c(Cl)c(Cl)c1Cl | inactive | inactive
63 | CCN(CC)CCNC(=O)COc1ccc(OC)cc1 | inactive | inactive
64 | Cc1cccc(C)c1NC(=O)CC12CCCN1CCC2 | inactive | inactive
65 | O=C(/C=C/c1ccc(O)c(O)c1)O[C@@H]1C[C@](O)(C(=O)O)C[C@@H](O)[C@H]1O | inactive | inactive
66 | Clc1ccc2c(c1)C(N1CCNCC1)=Nc1ccccc1O2 | inactive | inactive
67 | O=C(O)c1cc2ccccc2cc1O | inactive | inactive
68 | CC(CO)c1ccccc1 (stereo not given) | inactive | inactive
69 | CN1CCCN=C1COC(=O)C(O)(c1ccccc1)C1CCCCC1 (stereo not given) | inactive | inactive
70 | C=C(C)C(=O)OCCOP(=O)(O)OCCOC(=O)C(=C)C | inactive | inactive
71 | CC(CN(C)C)CN1c2ccccc2CCc2ccccc21 (stereo not given) | inactive | inactive
72 | C[Si](O[Si](C)(C)C)O[Si](C)(C)C | inactive | inactive

Row | SMILES | Potency [1] | Potency [2]
73 | Cc1cccc(Nc2ccccc2C(=O)O)c1C | inactive | inactive
74 | CN=C(NC#N)NCCSCc1csc(N=C(N)N)n1 | inactive | inactive
75 | C=CCCCCCCCCC(=O)OCCCC | inactive | inactive
76 | O=C(O)c1cc(=O)c2c(OCC(O)COc3cccc4oc(C(=O)O)cc(=O)c34)cccc2o1 | inactive | inactive
77 | CCC(Cl)CCC(Cl)C(Cl)CC(Cl)C(Cl)C(Cl)CCl (stereo not given) | inactive | inactive
78 | Cn1c(=O)c2c(ncn2CC2OCCO2)n(C)c1=O | inactive | inactive
79 | COc1cc(NS(=O)(=O)c2ccc(N)cc2)nc(C)n1 | inactive | inactive
80 | CCCCCCOC(=O)CCC | inactive | inactive
81 | Oc1cc2c(cc1O)[C@H]1c3ccc(O)c(O)c3OC[C@@]1(O)C2 | inactive | inactive
82 | O=C(O)CCCCCC(=O)O | inactive | inactive
83 | C[N+]1(CC2COC(c3ccccc3)(C3CCCCC3)O2)CCCCC1 (stereo not given) | inactive | inactive
84 | CCc1ccc(O)c(OC)c1 | inactive | inactive
85 | CC(=O)Nc1ccc(OC(=O)c2ccccc2OC(C)=O)cc1 | inactive | inactive
86 | Nc1ccnc(=O)[nH]1 | inactive | inactive
87 | Cc1nnc(NS(=O)(=O)c2ccc(N)cc2)s1 | inactive | inactive
88 | CCCN1CCCC[C@H]1C(=O)Nc1c(C)cccc1C | inactive | inactive
89 | Cc1ccc(C)c(S(=O)(=O)O)c1 | inactive | inactive
90 | CC(O)CN(CCCN(C)C)CCCN(C)C (stereo not given) | inactive | inactive
91 | CCC(C(=O)O)c1ccc(N2Cc3ccccc3C2=O)cc1 (stereo not given) | inactive | inactive
92 | COC(=O)CCCC(=O)OC | inactive | inactive
93 | CCOC(=O)OC(C)OC(=O)[C@@H]1N2C(=O)[C@@H](NC(=O)[C@H](N)c3ccccc3)[C@H]2SC1(C)C (stereo not given in full) | inactive | inactive
94 | CN1[C@@H]2CC[C@H]1CC(NC(=O)n1c(=O)[nH]c3ccccc31)C2 (stereo not given in full) | inactive | inactive
95 | Cc1c(N)cccc1Cl | inactive | inactive
96 | O=C(O)CSCC(=O)NC1CCSC1=O (stereo not given) | inactive | inactive

Row | SMILES | Potency [1] | Potency [2]
97 | O=C1OCc2ccccc21 | inactive | inactive
98 | C=CCN1CCc2nc(N)sc2CC1 | inactive | inactive
99 | O=C(O)CCc1ccccc1 | inactive | inactive
100 | COc1c2occc2c(OC)c2c(=O)cc(C)oc12 | inactive | inactive
101 | COS(=O)(=O)O | inactive | inactive
102 | N#CC1(c2ccc(F)cc2)CCC(=O)CC1 | inactive | inactive
103 | CCCC(CCC)C(=O)O | inactive | inactive
104 | O=C1CCCc2c1cc1ccc3cccc4ccc2c1c34 | inactive | inactive
105 | CCCCOC(=O)CC | inactive | inactive
106 | O=[N+]([O-])c1cccc(I)c1 | inactive | inactive
107 | CC1=CC(=O)CC(C)(C)C1(O)/C=C/C(C)=C\C(=O)O (stereo not given) | inactive | inactive
108 | Clc1cccnc1 | inactive | inactive
109 | CN1CCC(N(Cc2cccs2)c2ccccc2)CC1 | inactive | inactive
110 | COC(=O)CC#N | inactive | inactive
111 | O=c1[nH]c(=O)n([C@H]2CCCO2)cc1F | inactive | inactive
112 | CCC(C(=O)NC(N)=O)c1ccccc1 (stereo not given) | inactive | inactive
113 | O=C(Cl)c1cc(Cl)cc(Cl)c1 | inactive | inactive
114 | COCC(=O)Nc1c(I)c(C(=O)NCC(O)CO)c(I)c(C(=O)N(C)CC(O)CO)c1I (stereo not given) | inactive | inactive
115 | Cn1cnc([N+](=O)[O-])c1Sc1ncnc2nc[nH]c12 | inactive | inactive
116 | CCCCC(CC)COC(=O)c1ccc(C(=O)OCC(CC)CCCC)cc1 (stereo not given) | inactive | inactive
117 | O=[N+]([O-])c1cccc(S(=O)(=O)O)c1 | inactive | inactive
118 | CNc1ncnc2nc[nH]c12 | inactive | inactive
119 | O=c1cc(-c2ccc(O)cc2)oc2cc(O)cc(O)c12 | inactive | inactive
120 | CCCCC(CC)COCCCN (stereo not given) | inactive | inactive
